Bioassay records (PubChem)
The entries come from a sample that favours hits as a whole.
Shiga inhibitor: inhibitors of Shiga toxin in Vero cells. inhibition, % at 38.7 µM. Vero cells, Shiga toxin protein synthesis inhibition reporter. hit rate 9.2% among 290,000. AID 2315; in the data active = inhibition mostly above about 28%, no sharp cut-off; inactive = mostly below about 43%; also: 0% is about no effect
TbPYK inhibitor: blocks Trypanosoma brucei pyruvate kinase; TbPYK enzyme, Kinase-Glo Plus ATP luminescence, 45 min; Potency, µM (series often up to 76.8 µM), for the others: at the highest dose activity, negative = inhibition, hits mostly inhibitors; hit rate 0.12% among 410,000; AID 624173; also: potency is read from the fitted curve at half-maximal effect; % is scaled to controls: 0 for no effect and ±100 for the full control effect; nearly all actives have a fitted effect of over 50% in size
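Enzyme and substrate buffer are dispensed first and compound is pin-transferred. ADP at 130 uM final then starts the reaction, which runs 45 min at room temperature. Detection reagent is added for 10 min before luminescence is imaged.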
FBPA Giardia inh: blocks Giardia fructose-bisphosphate aldolase activity. Potency, µM (series often up to 59.6 µM), inactives show at the highest dose activity, negative = inhibition, hits mostly inhibitors. AID 2451. purified Giardia FBPA. hit rate 0.71% among 290,000; also: potency is read from the fitted curve at half-maximal effect; % is scaled to controls: 0 for no effect and ±100 for the full control effect; nearly all actives have a fitted effect of over 55% in size
Target sequence (A8B2U2 whole entry, looked up): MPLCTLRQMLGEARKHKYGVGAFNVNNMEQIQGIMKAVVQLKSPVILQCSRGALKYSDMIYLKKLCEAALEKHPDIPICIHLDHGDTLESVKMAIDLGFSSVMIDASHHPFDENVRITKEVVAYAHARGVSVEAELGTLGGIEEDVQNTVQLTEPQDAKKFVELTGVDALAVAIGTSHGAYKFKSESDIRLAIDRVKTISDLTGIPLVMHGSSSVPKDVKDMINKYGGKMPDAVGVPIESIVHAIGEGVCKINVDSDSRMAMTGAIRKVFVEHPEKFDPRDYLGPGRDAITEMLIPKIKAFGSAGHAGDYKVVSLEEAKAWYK
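40 nM FBPA preincubated 10 min at RT with compound (up to 57.5 uM final), then substrate plus GAPDH/TPI/NAD/arsenate coupling and diaphorase/resazurin added. Fluorescence read after 20 min at RT, 525/598 nm.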
Sm TGR inh: blocks Schistosoma mansoni thioredoxin glutathione reductase. Q962Y6. purified TGR, DTNB reduction, TNB absorbance 405 nm. Potency, µM (titrated, usually from 114 µM), inactives show at the highest dose activity change, negative = inhibition, usual class: inhibitors. hit rate 3% among 360,000. AID 485364; also: potency is read from the fitted curve at half-maximal effect; % is scaled to controls: 0 for no effect and ±100 for the full control effect; nearly all actives have a fitted effect of over 60% in size
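First, TGR (20 nM dispensed) and NADPH were mixed with compound. Second, a 15 min room-temperature incubation followed. Third, further NADPH and then DTNB were added to start the reaction. Finally, TNB absorbance was monitored kinetically.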
Cycloheximide cs: counter-screen hit for Shiga toxin inhibitors, cycloheximide | max response, % | hit rate 12% among 300,000 | cell reporter, cycloheximide protein synthesis inhibition counterscreen; in the data active = max response mostly above about 13%, no sharp cut-off; inactive = mostly below about 14%; also: read at 38.3 µM for the half of the compounds with a filed dose; 0% is about no effect
LmPK inh: LmPK (Leishmania mexicana) enzyme inhibition. Q27686. purified LmPK, Kinase-Glo ATP luminescence, 1 h. Potency, µM (highest dose often 57.5 µM), for the others: at the highest dose activity change, negative = inhibition, most hits filed as inhibitors. hit rate 0.37% among 290,000. AID 1721; also: potency is read from the fitted curve at half-maximal effect; % is scaled to controls: 0 for no effect and ±100 for the full control effect
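qHTS format; LmPK 0.1 nM; substrates PEP 0.5 mM and ADP 0.1 mM. One-hour room-temperature incubation, then coupled luciferase luminescence; 0.5 nM enzyme wells mark activation.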
* hit, by the source's call; u = inconclusive; x = no result shown; [ ] = dose if it differs, or a comment. Unless noted, calls follow the shape of the dose curve; as a rule, active = well fitted curve in the direction sought with a large enough effect; inconclusive = small, poorly fitted or top-dose-only effect, or another doubt; inactive = no such curve, though single readings can be large; an effect the other way counts as inactive or inconclusive.

SMILES | Shiga inhibitor | TbPYK inhibitor | FBPA Giardia inh | Sm TGR inh | Cycloheximide cs | LmPK inh
Cc1cccc(/N=C/c2c(O)[nH]c3ccccc23)n1 | 92* | -1% | -13% | -16% | 46* | -22%
COc1ccc(N2CCN(C(=O)CSc3ccccc3)CC2)cc1 | 32 | 2% | -10% | u | 17 | 7%
CCOC(=O)O[C@@H](C)OC(=O)[C@@H]1N2C(=O)[C@@H](NC(=O)[C@@H](N)c3ccccc3)[C@H]2SC1(C)C | x | 3%[33.2 µM] | -1%[21.7 µM] | x | x | x
COc1cc(/C=N/NC(=O)c2ccncc2)ccc1O | 10 | -13% | 2% | -5% | 2 | -11%
CCN(CCn1cccn1)C(=O)CCc1nnc(Cc2c[nH]c3ccccc23)o1 | 20 | 1% | 4% | 0% | -1 | 6%
COc1cc(Cl)c(C)cc1NC(=O)CC(c1ccc(F)cc1)N1Cc2ccccc2C1=O (stereo not drawn) | x | -4% | x | 2% | x | x
Cc1cc(Cl)ccc1OCCCC(=O)N1CCOCC1 | 71* | 0% | 7% | -2% | 37* | 0%
O=C(COc1ccccc1)NCCSCc1ccccc1Cl | 48* | 0% | 4% | 0% | 42* | 6%
CCS(=O)(=O)N1Cc2ccccc2CC1C(=O)Nc1nnc(SCc2c(Cl)cccc2Cl)s1 (stereo not drawn) | -4 | -14% | 3% | 0% | -1 | 0%
COc1ccc(-c2nc(CSc3nnc(C)n4c3cc3sccc34)c(C)o2)cc1 | x | 6% | x | -6% | x | x
O=C(Nc1ccccc1Cl)C(Cl)C(=O)c1ccccc1 (stereo not drawn) | 102* | -18% | -9% | 14% | 48* | -6%
Cn1nnnc1SCCCNCc1cc(Br)ccc1OCc1ccccc1F | x | 1% | x | 0% | x | x
COC(=O)c1sc(NC(=S)NC(=O)c2ccccc2F)nc1C | 160* | 4% | -15% | -2% | 51* | -1%
COC(=O)CCNC(=O)c1ccc2nc(Cc3ccc(OC)c(OC)c3)oc2c1 | 29* | 4% | 10% | -1% | 24* | -4%
OC[C@H](S)CS | x | -1% | x | x | x | x
CCCOc1ccc(CSc2nc3ccccc3[nH]2)cc1 | 84* | -6% | -1% | -22% | 49* | u
O=C(NC(=O)c1ccc(Cl)cc1)OC1CCCCC1 | 63* | -2% | -1% | 3% | 48* | -1%
CN(C)c1ccc(/C=C/c2ccc3ccccc3[n+]2C)cc1 | 23 | u | -9% | 1% | 19* | 14µM*
CN(C)/C=N/NC(=O)c1ccccc1Cl | 9 | -6% | 2% | -12% | -2 | -5%
COc1ccc(NC(=O)c2ccc(-c3csc(C)n3)cc2)cc1 | 78* | 0% | 1% | 10% | 36* | -7%
CC1(C)Cc2[nH]c(=S)c(C#N)cc2CO1 | 39 | u | -26% | 32µM* | 4 | 26%
O=c1[nH]nc(SCc2nc3ccccc3s2)n1C1CC1 | 103* | -4% | -23% | -9% | 52* | -18%
O=C(CCl)N1N=C(c2cccs2)CC1c1ccco1 (stereo not drawn) | -9 | -1% | 4% | 2.5µM* | -2 | 5%
NC1=NC[C@H](Cc2ccc(O)cc2)N1CCc1cc(C(F)(F)F)cc(C(F)(F)F)c1 | 16 | -1% | 12% | -1% | 19* | 4%
CC1CCCC(C)N1CCCNC(=O)c1ccc2nc(N3CCOCC3)sc2c1 (stereo not drawn) | 3 | -4% | -1% | 0% | 4 | -2%
O=C1ON=C(c2ccccc2)/C1=C/c1ccc(O)cc1 | 8 | u | 2% | u | 3 | 0%
CCC(=O)Nc1ccc(/C(C)=N/NC(=O)c2c(Br)c(C)nn2C)cc1 | 15 | 2% | 4% | 2% | -2 | -9%
C=C[C@H]1CCC=C2C(=O)CCC[C@@H]21 | x | x | -2% | x | x | x
CCOC(=O)c1cc2nc(Nc3ccc(OC)cc3)sc2s1 | 58* | -10% | -5% | -3% | 14* | 0%
COc1cc2c(cc1OC)CN(c1ccc3ccccc3n1)CC2 | 88* | -4% | -30% | -18% | 42* | -3%
